Laboratory results as given in PubChem BioAssay (NCI).
Several values for one entry are separate records, joined by “and”; a condition that tells them apart may be missing. Equal entries are not always repeated. This is part of a sample that, as a whole, favours compounds with a hit. Of some 83,000 tested, about 20% had one in any assay.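 48-hour exposure, single concentration, 96-well plates; percent growth endpoint where 0 means no net growth. Active: below 10.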 Activity calls are given as the source filed them.

How the values were obtained:
Experiment in all cases: NCI-60 one-dose screen, 48 h (100 = growth as untreated, 0 = no growth, -100 = all killed)
NCI-H226 lung = conditions: 10 µM
NCI-H322M lung = conditions: 10 µM
HOP-62 NSCLC = conditions: 10 µM
NCI-H460 lung = conditions: 10 µM
A549/ATCC NSCLC = conditions: 10 µM
786-0 renal = conditions: 10 µM
DU-145 prostate = conditions: 10 µM
SF-268 CNS = conditions: 10 µM
SF-295 CNS = conditions: 10 µM
SF-539 CNS = conditions: 10 µM
HCT-15 colon = conditions: 10 µM
HT29 colon = conditions: 10 µM
SNB-75 CNS = conditions: 10 µM
SNB-19 CNS = conditions: 10 µM
U251 CNS = conditions: 10 µM
PC-3 prostate = conditions: 10 µM
EKVX NSCLC = conditions: 10 µM
UO-31 renal = conditions: 10 µM
ACHN renal = conditions: 10 µM
HL-60(TB) leukemia = conditions: 10 µM unless noted

| Compound | growth (NCI-H226 lung) | growth (NCI-H322M lung) | growth (HOP-62 NSCLC) | growth (NCI-H460 lung) | growth (A549/ATCC NSCLC) | growth (786-0 renal) | growth (DU-145 prostate) | growth (SF-268 CNS) | growth (SF-295 CNS) | growth (SF-539 CNS) | growth (HCT-15 colon) | growth (HT29 colon) | growth (SNB-75 CNS) | growth (SNB-19 CNS) | growth (U251 CNS) | growth (PC-3 prostate) | growth (EKVX NSCLC) | growth (UO-31 renal) | growth (ACHN renal) | growth (HL-60(TB) leukemia) |
| --- | --- | --- | --- | --- | --- | --- | --- | --- | --- | --- | --- | --- | --- | --- | --- | --- | --- | --- | --- | --- |
| CCCCCCCCCC(=O)N[C@@](C)(CC)C(=O)N1CCC[C@H]1C(=O)N[C@@H](CC(C)C)C(=O)N[C@@](C)(CC)C(=O)N[C@@H](CCC(N)=O)C(=O)N[C@H](CCC(N)=O)C(=O)NC(C)(C)C(=O)NC(C)(C)C(=O)N[C@@H](CCC(N)=O)C(=O)N[C@H](CC(C)C)C(=O)N[C@H](CO)CC(C)C | -71.9% (active) and -72.7% (active) | -94.9% (active) and -60.9% (active) | -74.3% (active) and -67.3% (active) | -77.3% (active) and -76.8% (active) | -48.6% (active) and -38% (active) | -78.5% (active) and -80.4% (active) | -99.1% (active) and -81.9% (active) | -80.5% (active) and -64.9% (active) | -91.7% (active) and -90.9% (active) | -97.2% (active) and -100% (active) | -77.8% (active) and -78.1% (active) | -40.3% (active) and -67.2% (active) | -90.8% (active) and -96.3% (active) | -93.9% (active) and -99.6% (active) | -75.9% (active) and -77.1% (active) | -87.2% (active) and -63.7% (active) | -86.7% (active) and -89.1% (active) | -96.4% (active) and -89.3% (active) | -93% (active) and -98.4% (active) | -61.8% (active) and -23.6% (active) |
| CC(=O)O[C@@H]1C[C@H]2O[C@@H]3C=C(C)CC[C@]3(C)[C@]1(C)[C@]21CO1 | 22.3% (inactive) | 18.8% (inactive) | 6.11% (active) | 6.94% (active) | 12.8% (inactive) | 7.07% (active) | 16.8% (inactive) | 15.3% (inactive) | 34.1% (inactive) | -23.1% (active) | 3.87% (active) | 8.97% (active) | 29.4% (inactive) | 3.18% (active) | 5.85% (active) | 24.8% (inactive) | 26% (inactive) | 53.3% (inactive) | 23% (inactive) | -33.9% (active) |
| CC1=C2C(=C[C@@](C)(C=O)[C@@H]2O)C(=O)[C@](C)(O)C12CC2 | 46.1% (inactive) | 26.5% (inactive) | 8.06% (active) | 5.09% (active) | 8.13% (active) | 5.21% (active) | 9.15% (active) | 12.2% (inactive) | 3.31% (active) | -10.7% (active) | 6.02% (active) | 4.21% (active) | -3.53% (active) | 20.7% (inactive) | 4.74% (active) | 6.53% (active) | 15% (inactive) | -13.3% (active) | -18.5% (active) | -12% (active) |
| CN1C(=O)[C@]23SSC1(C)C(=O)N2[C@H]1Nc2ccccc2C1([C@@]12c4ccccc4N[C@@H]1N1C(=O)C4(C)SS[C@]1(C(=O)N4C)[C@H]2O)[C@@H]3O (some centres undefined) | -96.6% (active) | -74.2% (active) | -91% (active) | -87.4% (active) | -86.9% (active) | -99.1% (active) | -94.1% (active) | -86.5% (active) | -80.2% (active) | -91.3% (active) | -45.4% (active) | -66.7% (active) | -85.8% (active) | -99.4% (active) | -97.5% (active) | -79.9% (active) | -97.4% (active) | -100% (active) | -98.8% (active) | -19.4% (active) |
| C/C=C/CC(C)C(O)[C@H](NC(=O)[C@@H]1CCCN1C(=O)C(C)(C)NC(=O)CCCCCCC)C(=O)N[C@@](C)(CC)C(=O)N[C@@H](CCC(N)=O)C(=O)N[C@H](CCC(N)=O)C(=O)NC(C)(C)C(=O)NC(C)(C)C(=O)N[C@@H](CCC(N)=O)C(=O)N[C@H](CC(C)C)C(=O)N[C@H](CO)CC(C)C (some centres undefined) | 105% (inactive) and 6.63% (active) | 108% (inactive) and 70% (inactive) | 95.9% (inactive) and 14.5% (inactive) | 105% (inactive) and 13.1% (inactive) | 109% (inactive) and 30% (inactive) | 103% (inactive) and 39.8% (inactive) | 110% (inactive) and -35.4% (active) | 107% (inactive) and -8.99% (active) | 98.8% (inactive) and -22.2% (active) | 100% (inactive) and -45.7% (active) | 100% (inactive) and 22.1% (inactive) | 113% (inactive) and 37.8% (inactive) | 109% (inactive) and -30.3% (active) | 101% (inactive) and 14% (inactive) | 101% (inactive) and -17.8% (active) | 103% (inactive) and 17.3% (inactive) | 100% (inactive) and 5.16% (active) | 96.7% (inactive) and 16.1% (inactive) | 103% (inactive) and 32% (inactive) | 94.8% (inactive) and -6.76% (active) |
| COc1cc2c(O[C@@H]3OC[C@H](O)[C@H](O)[C@H]3O)c3c(c(-c4ccc5c(c4)OCO5)c2cc1OC)C(=O)OC3 | 80.7% (inactive) | 82% (inactive) | 59.1% (inactive) | 71.9% (inactive) | 91% (inactive) | 78.9% (inactive) | 53.2% (inactive) | 66.7% (inactive) | 40.5% (inactive) | 53.6% (inactive) | 70.3% (inactive) | 38.6% (inactive) | 18% (inactive) | 97% (inactive) | 54.8% (inactive) | 67.1% (inactive) | 70% (inactive) | 82.2% (inactive) | 67.6% (inactive) | 32.6% (inactive) |
| Cc1ccc(CNc2nc3ccc(OC/C(=C/F)CN)cc3o2)cn1 | 90.3% (inactive) | 105% (inactive) | 72.9% (inactive) | 93.7% (inactive) | 95.6% (inactive) | 92.3% (inactive) | 88.4% (inactive) | 89.8% (inactive) | 99.9% (inactive) | 94.9% (inactive) | 112% (inactive) | 112% (inactive) | 55.5% (inactive) | 98.8% (inactive) | 110% (inactive) | 98.3% (inactive) | 61.7% (inactive) | 58.4% (inactive) | 99% (inactive) | – |
| COC(=O)[C@H]1[C@@H](O)[C@@]2(O)c3c(OC)cc(OC)cc3O[C@@]2(c2ccc(OC)cc2)[C@@H]1c1ccccc1 | 3.03% (active) | -19% (active) | -11.6% (active) | 2.19% (active) | -14.9% (active) | 0.303% (active) | -9.42% (active) | 0.0752% (active) | -14.4% (active) | -25.6% (active) | -3.06% (active) | -34.3% (active) | -6.18% (active) | -4.86% (active) | -5.73% (active) | -7.51% (active) | -5.16% (active) | -20.5% (active) | -23% (active) | -21.8% (active) |
| CC1=C[C@H]2O[C@@H]3C[C@H]4OC(=O)/C=C\C=C\[C@H]([C@@H](C)O)OCC[C@@H](C)[C@H](O)C(=O)OC[C@@]2(CC1)[C@]4(C)[C@]31CO1 | -50.5% (active) | -19.5% (active) | -34.5% (active) | -5.9% (active) | -21.1% (active) | -43.3% (active) | -18.4% (active) | -0.597% (active) | -38.8% (active) | -36.5% (active) | -7.55% (active) | -27.8% (active) | -48.3% (active) | -14.3% (active) | -20.4% (active) | -22.9% (active) | -28.5% (active) | -33.6% (active) | -13.6% (active) | -50.3% (active) |
| COc1cc2c(cc1OC)[C@@H]1N(CC2)C(=O)c2ccccc2[C@@]1(C)C(=O)O | 111% (inactive) | 102% (inactive) | 108% (inactive) | 109% (inactive) | 111% (inactive) | 99.9% (inactive) | 110% (inactive) | 110% (inactive) | 101% (inactive) | 105% (inactive) | 101% (inactive) | 107% (inactive) | 108% (inactive) | 98.4% (inactive) | 106% (inactive) | 104% (inactive) | 103% (inactive) | 97.3% (inactive) | 110% (inactive) | 104% (inactive) |
| CC1=C[C@H]2O[C@@H]3C[C@@H](O)[C@](C)([C@@]2(C)CC1)[C@@]31CO1 | 29.9% (inactive) | 24.9% (inactive) | 15.7% (inactive) | 13.2% (inactive) | 16.2% (inactive) | 24.1% (inactive) | 19.4% (inactive) | 29.3% (inactive) | 27.2% (inactive) | 23.9% (inactive) | 20.8% (inactive) | 11.4% (inactive) | 28.7% (inactive) | 18.9% (inactive) | 15.4% (inactive) | 31.5% (inactive) | 38.3% (inactive) | 16.7% (inactive) | 22.2% (inactive) | -20.9% (active) |
| CN(CCF)/N=N/c1nc[nH]c1C(N)=O | 47.6% (inactive) | 60% (inactive) | 26.5% (inactive) | 38.6% (inactive) | 98.8% (inactive) | 41.8% (inactive) | 24.6% (inactive) | 36.8% (inactive) | 19.9% (inactive) | 38.5% (inactive) | 57.6% (inactive) | 42% (inactive) | 31.4% (inactive) | 98.8% (inactive) | 90.9% (inactive) | 55.1% (inactive) | 75.9% (inactive) | 21.1% (inactive) | 36.6% (inactive) | 21.6% (inactive) |
